Measured values as given in article PMC7826789 (International Journal of Molecular Sciences, 2021).

What follows are compounds tested on PRKD1.

Kinases covered, PRKD1:
C[C@@H]1CCNC(=O)c2cc3ccc(C(=O)Nc4nc5ccccc5n4CCCN(C)C)cc3n21 [BI00645435], Cc1cccc(-c2cc(Nc3ccncc3)c3ccccc3n2)n1 [GSK223675], COc1ccc2nc(-c3cccc(C)n3)nc(Nc3ccncc3)c2c1 [GSK204919], Cc1cccc(-c2nc(Nc3ccncc3)c3ccccc3n2)n1 [GW855857]
